Common to all, as to format: functional
Test [1] concerns the target Solute carrier family 2, facilitated glucose transporter member 1 (Homo sapiens) (UniProt P11166). The test can be described thus: ST_JUDE_LEISH: Cytotoxicity at 2uM final concentration against transgenic Leishmania Mexicana promastigotes LmGLUT1 that are glucose transport deficient and complemented with the human glucose transporter GLUT1. Activity is measured by DNA content using SYBR green in vitro.

Test [2] deals with Hexose transporter 1 (Plasmodium falciparum) (UniProt O97467). The test can be described thus: ST_JUDE_LEISH: Cytotoxicity at 2uM final concentration against transgenic Leishmania Mexicana promastigotes LmPfHT that are glucose transport deficient and complemented with the Plasmodium falciparum hexose transporter. Activity is measured by DNA content using SYBR green in vitro.
In test [3] the target is Glucose transporter (Leishmania mexicana) (UniProt O61059). The test can be described thus: ST_JUDE_LEISH: Cytotoxicity at 2uM final concentration against transgenic Leishmania Mexicana promastigotes LmGT2 that are glucose transport deficient and complemented with the L. Mexicana glucose transporter 2. Activity is measured by DNA content using SYBR green in vitro.

Drawing on ChEMBL document CHEMBL3433997, “St. Jude Leishmania screening dataset” (2016), this text covers inhibition for 48 molecules.

Solute carrier family 2, facilitated glucose transporter member 1 (Homo sapiens), sequence (P11166 whole entry): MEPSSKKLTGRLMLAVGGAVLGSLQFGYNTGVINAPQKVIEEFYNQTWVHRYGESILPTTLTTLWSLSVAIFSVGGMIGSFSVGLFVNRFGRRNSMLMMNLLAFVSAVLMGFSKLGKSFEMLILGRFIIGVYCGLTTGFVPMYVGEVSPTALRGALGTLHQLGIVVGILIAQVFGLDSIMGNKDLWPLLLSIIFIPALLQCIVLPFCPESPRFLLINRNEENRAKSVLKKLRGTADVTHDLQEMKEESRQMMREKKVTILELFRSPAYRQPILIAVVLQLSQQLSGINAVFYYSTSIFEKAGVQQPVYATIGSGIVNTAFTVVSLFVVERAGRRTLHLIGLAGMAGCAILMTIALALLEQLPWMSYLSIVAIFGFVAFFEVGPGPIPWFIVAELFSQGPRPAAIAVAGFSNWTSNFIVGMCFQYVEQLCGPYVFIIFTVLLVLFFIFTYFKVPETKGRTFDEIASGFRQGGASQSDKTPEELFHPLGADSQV

`CC1CCC(C[C@@H](C(=O)N[C@@H](CCC(=O)N2CCCCC2)C(=O)Nc2nccs2)[C@H](C(C)C)N(O)C=O)CC1` (some centres undefined): the inhibition was 3.85% in test [1], 4.16% in test [2] and 3.44% in test [3].

As for `CN1C(=O)C(=O)N(CCCCCONC(=N)N)C1=S`, the inhibition was determined as 9.86% in test [1], 6.2% in test [2] and 9.97% in test [3].

As to `O=C(N[C@@H](Cc1cc(F)cc(F)c1)[C@H](O)CNCc1cccc(C(F)(F)F)c1)c1cc(C2CCCC2)cc(N2CCCC2=O)c1`, the values for the inhibition in test [1], in test [2] and in test [3] were 1.51%, 1.51% and 1.95%, respectively.

On to `CNS(=O)(=O)c1ccc(NC(=O)c2cc(-c3cccnc3)nc3ccc(Br)cc23)cc1`, for which the inhibition in test [1] stood at 2.58%; in test [2], 2.73%; in test [3] it was 3.77%.

As for `O=S(=O)(NCCN1CCCC1)c1cccc(-c2cccc(CNCc3ccc(F)cc3)c2)c1`, the inhibition in test [1] is 0.2%; in test [2], 2.85%; in test [3] it was -2.32%.

As for `Cc1ccc(-c2csc(C)n2)c(C)c1`, the inhibition in test [1] was 1.21%; in test [2], 2.19%; in test [3], 2.4%.

In the case of `CC(C)(C)COC(=O)c1ccc(NC(=O)N[C@@H](Cc2ccc(O)cc2)C(=O)NC2CCN(Cc3ccc(O)cc3)C2)cc1` (some centres undefined), the figures for the inhibition in test [1], in test [2] and in test [3] were -2.22%, -2.38% and -0.79%, respectively.

As for `NC(=O)c1cccc(Nc2nccc(Nc3ccc(Oc4cccc5ccccc45)cc3)n2)c1`, the inhibition came to 7.84% in test [1], 7.66% in test [2] and 1.31% in test [3].

On to `O=C(c1cc(-c2cccs2)n[nH]1)N1CCN(S(=O)(=O)c2ccc(Br)cc2)CC1`, for which the inhibition in test [1] turned out to be 0.07%; in test [2] it was 3.88%; in test [3], 2.13%.

Regarding `O=C(/C=C/c1ccc(Cl)cc1)NCCCCCN1CCN(C(=O)C=Cc2ccc(Cl)c(Cl)c2)CC1`, the inhibition is 2.44% in test [1], 0.82% in test [2] and -2.29% in test [3].

For `COCCOc1ccc(Nc2nccc(-c3c(-c4cccc(NC(=O)c5c(F)cccc5F)c4)nn4ccccc34)n2)cc1Cl`, the results for the inhibition in test [1], in test [2] and in test [3] were 13.5%, 11.1% and 2.52%, respectively.

For `CC1CCCCN1CCCNc1ncc2c(-c3ccc(NC(=O)Nc4cc(C(F)(F)F)ccc4F)c(F)c3)nn(C)c2n1` (centres undefined), the inhibition in test [1] is 1.38%; in test [2], -0.99%; in test [3] it was 0.83%.

With `O=C(NCCN1CCCC1)c1cccc(Nc2nccc(Nc3ccc(Oc4ccccc4)cc3)n2)c1`, the figures for the inhibition in test [1], in test [2] and in test [3] were 2.86%, 3.85% and 2.53%, respectively.

As for `CCN(C)CCCn1c(N(C)C)nc2cc(-n3cnc4cc(-c5ccc(Cl)cc5)sc4c3=O)ccc21`, the inhibition is 8.73% in test [1], 10.9% in test [2] and 3.62% in test [3].

Consider `Cc1noc(C)c1-c1ccc2c(Nc3ccccc3C(C)(C)C)c(C(=O)NCc3ccc(OC(C)C)cc3)cnc2c1`, for which the figures for the inhibition in test [1], in test [2] and in test [3] were 3.36%, 4.36% and 5.28%, respectively.

Consider `CC[C@H](N/C(=N\c1cccc(Cl)c1Cl)Nc1ccc(C#N)cc1O)c1ccccc1`, for which the inhibition in test [1] came out at 7.88%; in test [2] it was 9.4%; in test [3], 6.46%.

Consider `CCCCCCN1CCCN(Cc2ccc(C(=O)Nc3ccc(C)c(F)c3)cc2)CC1`, for which the inhibition in test [1] is 11.8%; in test [2] it was 7.68%; in test [3], 13.7%.

With `NC1=NC(CCc2ccccc2)N(c2ccccc2)C(N)=N1` (centres undefined), the results for the inhibition in test [1], in test [2] and in test [3] were 10.1%, 9.38% and 9.31%, respectively.

With `Cc1ccc(Oc2ccc(CNc3nc(Nc4cccc(F)c4)nc(Nc4cccc(F)c4)n3)cc2)cc1`, the inhibition came out at 8.54% in test [1], 8.04% in test [2] and 4.75% in test [3].

Turning to `CCOc1cc(C(=O)NCc2ccc(Cl)c(Cl)c2)ccc1-c1nc2cc(Cl)ccc2[nH]1`, the inhibition in test [1] is -0.85%; in test [2] it was 2.33%; in test [3], 7.21%.

`Cc1nc(N/C=C/c2ccc(O)cc2)cc(N2CCCC2)n1`: the inhibition was determined as 8.44% in test [1], 6.81% in test [2] and 7.13% in test [3].

With `O=C(Nc1ccc2ccccc2n1)c1ccccc1-c1ccccc1`, the inhibition in test [1] is -0.59%; in test [2] it was 2.19%; in test [3], -0.78%.

In the case of `COc1ccc2nc3cc(Cl)ccc3c(NCCCO)c2c1`, the inhibition in test [1] is 0.97%; in test [2] it was 0.85%; in test [3], 2.01%.

Turning to `CC1(C)N=C(N)N=C(N)N1OCC1COc2ccccc2O1` (centres undefined), the results for the inhibition in test [1], in test [2] and in test [3] were 1.54%, 0.64% and 0.96%, respectively.

For the molecule `O=C1C(c2ccccc2)=C(Nc2ccc(Cl)cc2)c2ccccc21`, the inhibition in test [1] stood at 1.6%; in test [2], 1.45%; in test [3] it was 2.61%.

`CN(C)CC(=O)Nc1ccc(Nc2nccc(NCC(O)c3ccccc3)n2)cc1` (centres undefined): the results for the inhibition in test [1], in test [2] and in test [3] were 1.63%, 2.79% and 0.21%, respectively.

With `N=C(N)NC(=O)Nc1cc(Cl)c(Cl)c(Br)c1`, the inhibition in test [1] is 6.7%; in test [2], 5.82%; in test [3], 2.08%.

`Cn1nc(-c2ccc(CNC3CCc4ccccc43)cc2)c2cnc(NCCN3CCCC3)nc21` (centres undefined): the inhibition in test [1] came out at 2.93%; in test [2], 3.09%; in test [3], 0.03%.

`CC(C)(C)OC(=O)N[C@@H](CS(=O)(=O)CCNC(=N)COCc1ccccc1)C(=O)OC(C)(C)C`: the inhibition in test [1] was found to be 7.09%; in test [2], 6.29%; in test [3], 5.74%.

`COc1cccc2c(NN=Cc3ccc(Cl)cc3)ccnc12`: the inhibition in test [1] came to 2.42%; in test [2] it was 2.54%; in test [3], 2.21%.

On to `CC1c2cccc(O)c2CCN1CCc1ccc(Cl)c(Cl)c1` (centres undefined), for which the inhibition came to 12.5% in test [1], 7.34% in test [2] and 5.5% in test [3].

Regarding `CCCC(=O)c1cnc2c(OCCCc3c[nH]cn3)cccc2c1Nc1c(C)cccc1C`, the figures for the inhibition in test [1], in test [2] and in test [3] were 2.21%, 1.13% and -1.19%, respectively.

Take `c1ccc(CN2CCC(NCc3cccc(-c4cncc5ccccc45)c3)CC2)cc1`: the inhibition was determined as 9.44% in test [1], 7.7% in test [2] and 8.64% in test [3].

Take `O=S(=O)(c1ccc(OCc2ccc(Cl)cc2)cc1)c1cc2c(cc1O)CCN(C1CCC1)CC2`: the inhibition was 2.05% in test [1], 1.15% in test [2] and 1.15% in test [3].

As to `Cc1nc(N/C(N)=N/C(=O)NC2CCCCC2)nc2ccccc12`, the inhibition in test [1] was 7.72%; in test [2] it was 5.72%; in test [3], 6.66%.

As to `Nc1ccc(-c2ccc(NC(=O)Nc3ccccc3)cc2)cn1`, the inhibition was 2.95% in test [1], 2.5% in test [2] and 3.08% in test [3].

For `COC(=O)C(=C(C)C)N1C(=O)[C@@H](NC(=O)OCc2ccccc2)[C@H]1SS[C@@H]1[C@H](NC(=O)OCc2ccccc2)C(=O)N1C(C(=O)OC)=C(C)C`, the inhibition in test [1] was -2.06%; in test [2], -0.42%; in test [3], -1.05%.

Consider `N#Cc1cccc(C(O)CN(Cc2ccccc2)Cc2ccccc2)c1` (centres undefined), for which the values for the inhibition in test [1], in test [2] and in test [3] were 1.37%, 1.53% and 2.04%, respectively.

Regarding `Cc1ccccc1OCC(=O)Nc1ccc(-c2nc3cc4ccccc4cc3[nH]2)cc1`, the inhibition was found to be 7.32% in test [1], 3.71% in test [2] and 4.05% in test [3].

Regarding `COc1ccc(N2CCN(CCCCNC(=O)c3ccc(NC(=O)c4cc(C(F)(F)F)cc(C(F)(F)F)c4)cc3)CC2)c(OC)c1`, the inhibition in test [1] came to 1.62%; in test [2] it was 1.33%; in test [3] it was 1.33%.

As for `COc1ccc(CCN(C)CCCN2CCC(NC(=O)c3cccc4c(=O)c5ccccc5sc34)CC2)cc1OC`, the inhibition turned out to be 2.6% in test [1], 1.86% in test [2] and 5.63% in test [3].

Take `O=C(Nc1ccnc(N2CC3CC2CN3Cc2cccc(O)c2)c1)c1ccc(F)cc1` (centres undefined): the inhibition is 0.07% in test [1], -1.27% in test [2] and 1.75% in test [3].

As for `CCn1cc(CN2CCCC(C(=O)Nc3ccc(-c4nc5ccccc5[nH]4)cc3)C2)cn1` (centres undefined), the inhibition in test [1] was 3.25%; in test [2], 3.52%; in test [3] it was 2.06%.

Consider `Cc1[nH]c(C)c(-c2ccc(CCc3ccc(F)cc3F)cc2)c(=O)c1Cl`, for which the inhibition in test [1] is 0.89%; in test [2], 1.94%; in test [3], -0.68%.

On to `CN(C)CCNCc1ncsc1-c1ccc2c(Nc3ccc(F)cc3Cl)ccnc2c1`, for which the inhibition in test [1] came out at 3.88%; in test [2] it was 4.3%; in test [3], 4.59%.

As to `CCN1CCN(CCCNc2c3ccc(Cl)cc3nc3ccc(O)cc23)CC1`, the inhibition in test [1] came out at 0.03%; in test [2], 0.02%; in test [3], 0.06%.

Consider `COc1ccc(CNC2Cc3ccccc3C2)cc1-c1ccc(S(=O)(=O)NCCN2CCCC2)s1`, for which the inhibition was found to be 17.7% in test [1], 15.5% in test [2] and 7.58% in test [3].

Regarding `CCC(C)OC(=O)C1=C(C)NC2=C(C(=O)CC(c3ccc(OC)c(OC)c3)C2)C1c1ccc(O)cc1` (centres undefined), the inhibition in test [1] is 3.25%; in test [2], 1.77%; in test [3], 1.8%.
